Measured values as given in PubChem BioAssay (NCI).
Compounds without any hit were thinned out: in the full panel of roughly 79,000, 15% have a hit. Activity calls are given as the source filed them. Cut-off read from the data, not from the text of the source: active = growth inhibition above about 70%; inactive = the rest.

Legend:
[1] = NCI Yeast Anticancer Drug Screen. Data for the rad52 strain (AID 147);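 note: 0% = growth of vehicle-treated control cultures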; conditions: S. cerevisiae rad52 mutant growth inhibition, stronger effect = higher value
Method in brief: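 Compounds are applied to a genetically defined yeast strain lacking normal DNA damage repair, and inhibition of growth is expressed relative to cultures given vehicle only.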

[2] = NCI Yeast Anticancer Drug Screen. Data for the wt1 strain (AID 149);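 note: 0% = growth of vehicle-treated wt1 cultures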; conditions: S. cerevisiae wt1 strain (SPY 50644) growth inhibition, stronger effect = higher value
Method in brief: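 Using yeast strain wt1, compound-induced growth inhibition was determined against vehicle-treated cultures.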

[3] = NCI Yeast Anticancer Drug Screen. Data for the rad50 strain (AID 155);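 note: 0% = growth of vehicle-only cultures of the same strain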; conditions: S. cerevisiae rad50 strain growth inhibition, stronger effect = higher value
Method in brief: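 Relative growth inhibition (compound vs vehicle) was measured in yeast with a defined repair-gene alteration.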

[4] = NCI Yeast Anticancer Drug Screen. Data for the mec2-1 strain (AID 157); conditions: S. cerevisiae mec2-1 strain, stronger effect = higher value
Method in brief: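 Strain: mec2-1 (DNA repair/cell cycle alteration). Compound exposure, then growth measured; inhibition expressed relative to vehicle.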

[5] = NCI Yeast Anticancer Drug Screen. Data for the rad14 strain (AID 159);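 note: 0% = growth of vehicle-treated control cultures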; conditions: S. cerevisiae rad14 strain growth inhibition, stronger effect = higher value
Method in brief: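 Screen for anticancer potential: a yeast strain altered in DNA damage repair is grown with compound, and reduced growth is quantified against vehicle controls.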

[6] = NCI Yeast Anticancer Drug Screen. Data for the sgs1 mgt1 strain (AID 161);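 note: 0% = growth of cultures given vehicle only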; conditions: S. cerevisiae sgs1 mgt1 strain, stronger effect = higher value
Method in brief: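 Mutant yeast exposed to compound; growth scored against vehicle-only wells.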

[7] = NCI Yeast Anticancer Drug Screen. Data for the CLN2oe strain (AID 163);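 note: 0% = growth of vehicle-only control cultures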; conditions: S. cerevisiae CLN2oe strain, stronger effect = higher value
Method in brief: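 Growth of a genetically modified yeast strain is measured after compound exposure and compared with cultures given vehicle alone.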

[8] = NCI Yeast Anticancer Drug Screen. Data for the cln2 rad14 strain (AID 165);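 note: 0% = growth equal to vehicle treated cultures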; conditions: S. cerevisiae cln2 rad14 strain, stronger effect = higher value
Method in brief: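 Compounds are applied to the cln2 rad14 yeast strain, and growth is then compared with that of vehicle-treated cultures to give inhibition.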

[9] = NCI Yeast Anticancer Drug Screen. Data for the bub3 strain (AID 167); conditions: S. cerevisiae bub3 mutant strain, stronger effect = higher value
Method in brief: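 Screening used yeast with an engineered genetic alteration affecting cell cycle control. Compound-exposed cultures were compared with vehicle cultures, and reduced growth was taken as inhibition.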

[10] = NCI Yeast Anticancer Drug Screen. Data for the wt2 strain (AID 169);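 note: 0% = growth of vehicle-treated yeast cultures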; conditions: S. cerevisiae wt2 strain growth inhibition, stronger effect = higher value
Method in brief: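 This strain belongs to a panel of yeast strains with defined genetic alterations in DNA damage repair or cell cycle control. Compounds are applied, and growth inhibition is measured against vehicle-treated cultures.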

[11] = NCI Yeast Anticancer Drug Screen. Data for the mlh1 strain (AID 171);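 note: 0% = growth of vehicle-treated control cultures of the same strain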; conditions: S. cerevisiae mlh1 strain growth inhibition, stronger effect = higher value
Method in brief: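 Growth of the mutant yeast strain after compound exposure, expressed as inhibition relative to vehicle-only controls.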

[12] = NCI Yeast Anticancer Drug Screen. Data for the sgs1 strain (AID 173);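 note: 0% = growth of vehicle-only control cultures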; conditions: S. cerevisiae sgs1 mutant, stronger effect = higher value
Method in brief: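 Growth of a yeast strain bearing a defined genetic alteration is measured after compound treatment. Inhibition is expressed relative to vehicle-only controls.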

[13] = NCI Yeast Anticancer Drug Screen. Data for the mlh1 rad18 strain (AID 175); conditions: S. cerevisiae mlh1 rad18 strain growth inhibition, stronger effect = higher value
Method in brief: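 Read-out is yeast growth inhibition, calculated against vehicle-only controls. The compound was applied to a strain engineered with DNA damage repair alterations.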

[14] = NCI Yeast Anticancer Drug Screen. Data for the rad18 strain (AID 177); conditions: S. cerevisiae rad18 mutant growth inhibition, stronger effect = higher value
Method in brief: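 Growth of the mutant yeast strain after compound exposure, normalised to vehicle-only cultures.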

[15] = NCI Yeast Anticancer Drug Screen. Data for the rad50EPP+ strain (AID 151);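 note: 0% = growth of vehicle-treated control cultures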; conditions: S. cerevisiae rad50 mutant strain, stronger effect = higher value
Method in brief: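 Compounds were applied to the rad50EPP+ yeast strain, which bears a defined DNA repair alteration, and growth inhibition was determined relative to vehicle-treated cultures.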

[16] = NCI Yeast Anticancer Drug Screen. Data for the mgt1 strain (AID 153); conditions: S. cerevisiae mgt1 mutant growth inhibition, stronger effect = higher value
Method in brief: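 Strain: mgt1 yeast, one of a set carrying defined DNA damage repair or cell cycle control alterations. Compound-treated growth compared with vehicle.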

[17] = at 5.0 µM (retest, dose inferred, filed as 0.5)
[18] = at 50.0 µM (retest, dose inferred, filed as 5.0)

Measured: growth inhibition

O=C(NCCNCCNC(=O)c1cc(-c2ccccc2)nc2ccccc12)c1cc(-c2ccccc2)nc2ccccc12
active: [4]; at 50.0 µM 96.3% | [8]; at 50.0 µM 90.3% | [9]; at 50.0 µM 97.8%
inactive: [1]; at 1.2 µM -3% | [1]; at 3.7 µM -3% | [1]; at 11.0 µM -3% | [1]; at 33.0 µM -5% | [1]; at 100.0 µM 41% | [2]; at 1.2 µM -2% | [2]; at 3.7 µM -2% | [2]; at 11.0 µM -3% | [2]; at 33.0 µM -2% | [2]; at 100.0 µM 6% | [3]; at 1.2 µM -3% | [3]; at 3.7 µM -2% | [3]; [17] -11% | [3]; at 11.0 µM -4% | [3]; at 33.0 µM -2% | [3]; [18] 28% | [3]; at 50.0 µM 31.6% | [3]; at 100.0 µM 1% | [4]; at 1.2 µM -3% | [4]; at 3.7 µM -3% | [4]; [17] -11% | [4]; at 11.0 µM -1% | [4]; at 33.0 µM -2% | [4]; [18] 40% | [4]; at 100.0 µM 5% | [5]; at 1.2 µM -3% | [5]; at 3.7 µM -1% | [5]; at 11.0 µM -2% | [5]; at 33.0 µM 4% | [5]; at 100.0 µM 4% | [6]; [17] 9% | [6]; [18] 7% | [6]; at 50.0 µM 21.6% | [7]; at 1.2 µM -2% | [7]; at 3.7 µM -2% | [7]; at 11.0 µM -3% | [7]; at 33.0 µM -5% | [7]; at 100.0 µM 45% | [8]; [17] -4% | [8]; [18] 45% | [9]; at 1.2 µM -2% | [9]; at 3.7 µM -1% | [9]; [17] 2% | [9]; at 11.0 µM -1% | [9]; at 33.0 µM -5% | [9]; [18] 58% | [9]; at 100.0 µM -2% | [10]; at 1.2 µM -2% | [10]; at 3.7 µM -2% | [10]; at 11.0 µM -1% | [10]; at 33.0 µM -2% | [10]; at 100.0 µM 4% | [11]; at 1.2 µM -2% | [11]; at 3.7 µM 1% | [11]; at 11.0 µM -2% | [11]; at 33.0 µM -2% | [11]; at 100.0 µM -1% | [12]; at 1.2 µM -2% | [12]; at 3.7 µM 0% | [12]; at 11.0 µM 0% | [12]; at 33.0 µM 0% | [12]; at 100.0 µM 22% | [13]; [17] 7% | [13]; [18] 66% | [13]; at 50.0 µM 50.6% | [14]; at 1.2 µM -3% | [14]; at 3.7 µM -4% | [14]; at 11.0 µM -3% | [14]; at 33.0 µM -2% | [14]; at 100.0 µM -1%

Oc1ccc(C2(c3ccc(O)cc3)CCCC2)cc1
inactive: [1]; at 1.2 µM -31% | [1]; at 3.7 µM -23% | [1]; at 11.0 µM 15% | [15]; at 1.2 µM -40% | [15]; at 3.7 µM -50% | [15]; at 11.0 µM -44% | [15]; at 33.0 µM -50% | [15]; at 100.0 µM -4% | [16]; at 1.2 µM -23% | [16]; at 3.7 µM -6% | [16]; at 11.0 µM 37% | [3]; at 1.2 µM 3% | [3]; at 3.7 µM 4% | [3]; [17] 16% | [3]; at 11.0 µM 34% | [4]; at 1.2 µM -26% | [4]; at 3.7 µM -16% | [4]; [17] 8% | [4]; at 11.0 µM 32% | [5]; at 1.2 µM 1% | [5]; at 3.7 µM -16% | [5]; at 11.0 µM 29% | [6]; [17] 9% | [6]; [18] 53% | [7]; at 1.2 µM -12% | [7]; at 3.7 µM 16% | [7]; at 11.0 µM 48% | [8]; [17] 44% | [9]; at 1.2 µM -24% | [9]; at 3.7 µM -22% | [9]; [17] 16% | [9]; at 11.0 µM 27% | [10]; at 1.2 µM -54% | [10]; at 3.7 µM -30% | [10]; at 11.0 µM -18% | [11]; at 1.2 µM -33% | [11]; at 3.7 µM -26% | [11]; at 11.0 µM 46% | [12]; at 1.2 µM -20% | [12]; at 3.7 µM -17% | [12]; at 11.0 µM 11% | [13]; [17] 35% | [14]; at 1.2 µM -11% | [14]; at 3.7 µM 7% | [14]; at 11.0 µM 60%
active: [1]; at 33.0 µM 98% | [1]; at 100.0 µM 98% | [16]; at 33.0 µM 97% | [16]; at 100.0 µM 98% | [3]; at 33.0 µM 98% | [3]; [18] 99% | [3]; at 50.0 µM 90.5% | [3]; at 100.0 µM 98% | [4]; at 33.0 µM 98% | [4]; [18] 99% | [4]; at 50.0 µM 93.2% | [4]; at 100.0 µM 98% | [5]; at 33.0 µM 98% | [5]; at 100.0 µM 98% | [6]; at 50.0 µM 92.1% | [7]; at 33.0 µM 99% | [7]; at 100.0 µM 98% | [8]; [18] 99% | [8]; at 50.0 µM 89.5% | [9]; at 33.0 µM 98% | [9]; [18] 98% | [9]; at 50.0 µM 92.1% | [9]; at 100.0 µM 98% | [10]; at 33.0 µM 98% | [10]; at 100.0 µM 98% | [11]; at 33.0 µM 98% | [11]; at 100.0 µM 98% | [12]; at 33.0 µM 98% | [12]; at 100.0 µM 98% | [13]; [18] 99% | [13]; at 50.0 µM 90% | [14]; at 33.0 µM 98% | [14]; at 100.0 µM 98%

CC(CN(C)C)C(=O)/C=C/c1ccc(Cl)c(Cl)c1 (stereo unspecified)
inactive: [1]; at 1.2 µM 7% | [1]; at 3.7 µM 15% | [1]; at 11.0 µM 29% | [2]; at 1.2 µM 4% | [2]; at 3.7 µM 6% | [2]; at 11.0 µM 9% | [2]; at 33.0 µM 24% | [16]; at 1.2 µM 4% | [16]; at 3.7 µM 3% | [16]; at 11.0 µM 13% | [3]; at 1.2 µM 0% | [3]; at 3.7 µM -3% | [3]; [17] -9% | [3]; at 11.0 µM 20% | [3]; at 33.0 µM 66% | [3]; [18] 3% | [4]; at 1.2 µM 4% | [4]; at 3.7 µM 5% | [4]; [17] 4% | [4]; at 11.0 µM 14% | [4]; at 33.0 µM 48% | [4]; [18] -10%
active: [1]; at 33.0 µM 73% | [1]; at 100.0 µM 95% | [2]; at 100.0 µM 85% | [16]; at 33.0 µM 83% | [16]; at 100.0 µM 98% | [3]; at 50.0 µM 99.2% | [3]; at 100.0 µM 95% | [4]; at 50.0 µM 99.4%
